The supplement of paper PMC9254222
Over roughly 1,100 compounds, “Renilla luciferase signal (cell health) relative to plate median” has its median near 0.97; the highest 2% begin near 1.6. This is one part of a sample in which the highest values are shown more often than they occur.

System: HEK293T (UBE3A T485A transfected, BAR Wnt reporter)
Assay: Renilla luciferase signal (cell health) relative to plate median (fold (linear ratio)); higher = higher Renilla signal
Conditions: 24 h
In short: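 Chemicals were robotically dosed at 0.01–100 uM for 24 h onto HEK293T cells, starting four hours after transfection with a BAR firefly luciferase Wnt reporter, TK-Renilla and an expression plasmid. The cells had been plated at 4500 cells/well in DMEM with 10% FBS at 37°C and 5% CO2. Following a Dual-Glo luciferase readout, the firefly/Renilla ratio served as the Wnt activity measure and raw Renilla as the cell health measure, both median-centred on each plate. Each value is the mean of four biological replicates.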

SMILES	Renilla luciferase signal (concentration: 0.01 uM)	Renilla luciferase signal (concentration: 0.1 uM)	Renilla luciferase signal (concentration: 1 uM)	Renilla luciferase signal (concentration: 10 uM)	Renilla luciferase signal (concentration: 100 uM)
C[N+]1(C)CCCCC1.[Cl-] [Mepiquat chloride]	1.1	1.08	1.06	1.02	1.31
CCNC(=O)NC(=O)/C(C#N)=N/OC [Cymoxanil]	1.26	1.16	1.08	1.15	2.39
CN/C(=N\[N+](=O)[O-])NCc1cnc(Cl)s1 [Clothianidin]	0.978	0.964	0.897	1.05	1.48
COc1cc(-c2ccc(N)c(OC)c2)ccc1N.Cl.Cl [3,3'-Dimethoxybenzidine dihydrochloride]		0.847	0.823	0.799	0.158
CCOP(=O)(SC(C)CC)N1CCSC1=O (stereo not drawn) [Fosthiazate]	1.08	1.07	1.19	1.21	1.7
O=C(N[C@H](c1ccccc1)[C@@H]1CN2CCC1CC2)c1c(Cl)ccc(C(F)(F)F)c1Cl		0.771	0.687	0.344	0.143
Nc1ccc(Cc2ccc(N)cc2)cc1 [4,4'-Methylenedianiline]		0.803	0.812	0.825	0.725
CNC(=S)[S-].O.O.O.[Na+] [Metam-sodium hydrate]	1.32	1.02	1.07	1.06	1.67
CO/N=C(/C1=NOCCO1)c1ccccc1Oc1ncnc(Oc2ccccc2Cl)c1F [Fluoxastrobin]	0.875	0.941	1.05	0.383	1.63
O=C1CCCO1 [4-Butyrolactone]		0.916	0.91	0.928	1.07
CCOc1nc(F)cc2nc(S(=O)(=O)Nc3c(Cl)cccc3Cl)nn12 [Diclosulam]	0.684	0.741	1.03	0.878	0.911
O=C([O-])C(F)(F)C(F)(F)C(F)(F)C(F)(F)C(F)(F)C(F)(F)C(F)(F)F.[NH4+] [PFOA, ammonium salt]		0.839	0.971	0.797	0.224
CCCN(CC)CC1COC2(CCC(C(C)(C)C)CC2)O1 (stereo not drawn) [Spiroxamine]	0.835	1.34	1.13	1.06	0.0856
Nc1cnn(-c2ccccc2)c(=O)c1Cl [Chloridazon]	0.928	0.982	0.916	1.1	1.34
Nc1ccc(/N=N/c2ccccc2)cc1 [4-Aminoazobenzene]		0.476	0.565	0.351	0.181
CCCOC/C(=N\c1ccc(Cl)cc1C(F)(F)F)n1ccnc1 [Triflumizole]	0.984	0.937	0.992	0.929	1.45
Cc1ccc(/N=C/N(C)/C=N/c2ccc(C)cc2C)c(C)c1 [Amitraz]	1.29	1.17	1.06	1.21	0.0374
COP(=S)(OC)SCN1C(=O)c2ccccc2C1=O [Phosmet]		0.82	0.838	0.713	0.82
CC(C)(O)C(=O)Nc1ccc([N+](=O)[O-])c(C(F)(F)F)c1 [Hydroxyflutamide]		0.949	0.928	0.775	0.129
N#CN [Cyanamide]	0.837	0.715	0.775	0.84	1.25

SMILES	Renilla luciferase signal (concentration: 0.01 uM)	Renilla luciferase signal (concentration: 0.1 uM)	Renilla luciferase signal (concentration: 1 uM)	Renilla luciferase signal (concentration: 10 uM)	Renilla luciferase signal (concentration: 100 uM)
CN1COCN(Cc2cnc(Cl)s2)C1=N[N+](=O)[O-] [Thiamethoxam]	1.14	1.09	1.1	0.959	2.15
N=C(Nc1ccccc1)Nc1ccccc1 [1,3-Diphenylguanidine]		1.03	0.989	0.895	0.887
Cc1nc(N(C)C)nc(OC(=O)N(C)C)c1C [Pirimicarb]	1.09	1.09	1.1	1.21	2.4
CCCCCCCCCc1ccc(O)cc1 [4-Nonylphenol, branched]		1	0.945	1.06	0.973
C[Si](Cn1cncn1)(c1ccc(F)cc1)c1ccc(F)cc1 [Flusilazole]	1.03	1.08	1.03	0.986	0.258
OC(c1ccc(Cl)cc1)(c1cncnc1)c1ccccc1Cl (stereo not drawn) [Fenarimol]	1.21	0.875	0.953	0.942	0.199
Cc1ccccc1[N+](=O)[O-] [2-Nitrotoluene]		1.24	1.08	1.14	1.33
CNc1cnn(-c2cccc(C(F)(F)F)c2)c(=O)c1Cl [Norflurazon]	1.06	0.78	0.77	0.879	1.28
CC(C)(c1ccccc1)c1ccc(O)c(C(C)(C)c2ccccc2)c1 [2,4-Bis(1-methyl-1-phenylethyl)phenol]		0.856	0.888	1.05	1.14
CC(C)(C)OOC(C)(C)C [Di-tert-butyl peroxide]		1.07	0.922	1.09	1.12
CCCCCCCCc1ccc(O)cc1 [4-Octylphenol]		1.09	1.1	1.3	0.803
CCCSP(=O)(OCC)Oc1ccc(Br)cc1Cl (stereo not drawn) [Profenofos]	0.9	0.888	0.969	1	0.894
Nc1c(Cl)cc([N+](=O)[O-])cc1Cl [Dicloran]	0.651	0.765	0.894	0.77	0.167
NC1=NC(O)C2C3OC4(O)OC(C(O)C2(N1)C4O)C3(O)CO (stereo not drawn) [Tetrodotoxin (TTX)]	1.02	0.976	0.904	1.03	2.57
CCOP(=S)(Oc1cnc(C(C)(C)C)nc1)OC(C)C (stereo not drawn) [Tebupirimfos]	1.07	1.22	1.16	1.08	1.4
CC1(C)C(C=C(Cl)Cl)C1C(=O)OC(C#N)c1ccc(F)c(Oc2ccccc2)c1 (stereo not drawn) [Cyfluthrin]	1.01	1.31	1.27	0.975	1.1
COc1cc2c(c(OC)c1OC)-c1ccc(OC)c(=O)cc1[C@@H](NC(C)=O)CC2 [Colchicine]		0.0537	0.036	0.0452	0.0414
Clc1ccccc1Cl [1,2-Dichlorobenzene]		1.14	0.945	1.05	1.27
COCCOCCO [Diethylene glycol monomethyl ether]		1.01	0.991	1.01	1.32
